This note sets out measurements from PubChem BioAssay AID593 (National Center for Advancing Translational Sciences (NCATS), 2007).

Structures are written as SMILES. Hit rate of the full screen: of about 59,000 compounds, about 540 (0.92%) were called active. Roughly 33% stayed inconclusive and do not appear here. No stated cut-off is given here; in the data, active means max fluorescein-equivalent concentration above about 10 nM; inconclusive means between about 1.1 nM and that limit; inactive means weaker than that. This excerpt belongs to a sample that is enriched for actives.

The test is described as follows: qHTS Assay for Spectroscopic Profiling in Fluorescein Spectral Region. The conditions noted are these: Compound autofluorescence, 480/540 nm; max fluorescein-equivalent concentration: stronger effect = higher value; outcome: fluorescein-equivalent. An outline of the steps: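 Compounds were pin-transferred into 100 mM Tris buffer, pH 8.0, and incubated 15 min at room temperature. Fluorescence was read at 480 nm excitation/540 nm emission. Signals were normalized to an on-plate six-point fluorescein standard curve as dye-equivalent concentration.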
On the technique in general: In qHTS, concentration-response curves come from the screen itself.
`O=C(CNS(=O)(=O)c1cccc(C(F)(F)F)c1)Nc1ccccc1F`: the max fluorescein-equivalent concentration entry was “inactive”. Take `Cc1ccc2nc(CC(=O)c3ccc4ccccc4c3)c(=O)[nH]c2c1`: the max fluorescein-equivalent concentration result is “inactive”.

On to `O=C(N1CCOCC1)N1CCOCC1`, for which the max fluorescein-equivalent concentration result is “inactive”.

`CC1CN(C2CCN(C(=O)COc3ccccc3)CC2)CC(C)O1` (configuration not stated): the max fluorescein-equivalent concentration entry was “inactive”. The result for `CN(C)/C=C1/Nc2ccccc2C1=O` reads “inactive”; that for `COc1ccccc1CCn1c(=O)c(-c2cn(C)c3ccccc23)nc2cncnc21`, “inactive”. Consider `CCOc1ccc(N=NS(=O)(=O)O)cc1`, for which the max fluorescein-equivalent concentration result was “inactive”.

`CC(C)CNC(=O)C1CCCN(S(=O)(=O)c2ccc(-n3cnnn3)cc2)C1` (configuration not stated): the max fluorescein-equivalent concentration result was “inactive”.

Take `COc1cccc(C(=O)c2cc3ccc(O)cc3oc2=O)c1`: the max fluorescein-equivalent concentration entry was “inactive”. With `CCOC(=O)c1csc(NC(=O)c2ccc(S(=O)(=O)N3CCCC3)cc2)n1`, the max fluorescein-equivalent concentration result was “inactive”.

Consider `CCOC(=O)c1cc2n(c1N)-c1ccccc1C2=O`, for which the max fluorescein-equivalent concentration was 780 nM (active). For the compound `FC(F)(F)c1ccccc1-c1cc(NCc2ccccc2)ncn1`, the max fluorescein-equivalent concentration result is “inactive”. The result for `O=C(O)C1CC=C(Cl)CC1C(=O)NCc1ccccc1` (configuration not stated) reads “inactive”; that for `Cc1cc(C)c2cc(CN(Cc3cccs3)Cc3nnnn3CC3CCCO3)c(=O)[nH]c2c1` (configuration not stated), “inactive”.

Regarding `Fc1ccccc1CCNc1nnnn1-c1ccccc1`, the max fluorescein-equivalent concentration entry was “inactive”.

For the compound `Cc1ccc2c(c1)C(O)(CC(=O)c1cccnc1)C(=O)N2` (configuration not stated), the max fluorescein-equivalent concentration result was “inactive”. As to `COc1ccc(OC)c([C@H](O)CNC(=O)CN)c1`, the max fluorescein-equivalent concentration entry was “inactive”. As for `CC(=O)c1cc(C#N)c(SCC(=O)C(C)(C)C)nc1C`, the max fluorescein-equivalent concentration result was “inactive”. The result for `c1ccc2sc(SCCSc3nc4ccccc4s3)nc2c1` reads “inactive”.

For `COc1ncnc2c1N=C1CC(C)(C)CC(N)=C1S2`, the max fluorescein-equivalent concentration was 47 nM (active). `O=C(O)[C@@H](S)[C@H](S)C(=O)O`: the max fluorescein-equivalent concentration entry is “inactive”. Consider `O=C(O)CS(=O)c1ccc2c3c(cccc13)C(=O)c1ccccc1-2` (configuration not stated), for which the max fluorescein-equivalent concentration is 14 nM (active). As for `CSCCC(Nc1nc2ccccc2s1)C(=O)O` (configuration not stated), the max fluorescein-equivalent concentration entry was “inactive”.

Turning to `Cc1cc(C(F)(F)F)nn1CC(=O)N1CCCC1`, the max fluorescein-equivalent concentration entry was “inactive”.

Consider `COc1ccccc1N1CCN(c2nc3ccccc3n3nnnc23)CC1`, for which the max fluorescein-equivalent concentration is 12 nM (active).

As for `CC(Sc1nc2ccccc2c(=O)n1Cc1ccco1)C(=O)c1ccccc1` (configuration not stated), the max fluorescein-equivalent concentration entry is “inactive”. The result for `CCN1CCN(C(=O)CN(C)S(=O)(=O)c2ccc(OC)cc2)CC1` reads “inactive”. Regarding `CC(C)c1nc2oc3c(N4CCN(C)CC4)ncnc3c2c2c1CCC2`, the max fluorescein-equivalent concentration entry was “inactive”.

Take `CCOC(=O)CSc1nc2sc3c(c2c(=O)[nH]1)CC(C)(C)OC3`: the max fluorescein-equivalent concentration result was “inactive”. For the compound `COC(=O)C(C)N(C#N)c1nc(C)nc(C)n1` (configuration not stated), the max fluorescein-equivalent concentration result is “inactive”.

For the compound `N#CC1=C(N)Oc2n[nH]c(CSc3ccccc3)c2C12C(=O)Nc1ccccc12` (configuration not stated), the max fluorescein-equivalent concentration entry is “inactive”. Regarding `CS(=O)(=O)N1CCC2(CCN(c3ccncc3)CC2)CC1`, the max fluorescein-equivalent concentration result is “inactive”. With `COc1cccc(Cn2c(=O)c(-c3cc(F)cc(F)c3)nc3cnc(OC)nc32)c1`, the max fluorescein-equivalent concentration result was “inactive”. In the case of `COCCn1nnnc1C(c1ccccc1Cl)N1CCN(c2ccccc2OC)CC1` (configuration not stated), the max fluorescein-equivalent concentration entry was “inactive”. With `CC1(C)S[C@@H]2[C@@H](NC(=O)[C@@H](N)c3ccccc3)C(=O)N2[C@H]1C(=O)O`, the max fluorescein-equivalent concentration entry is “inactive”. The result for `CCCN1CC=C2C(C#N)=C(N)C(C#N)(C#N)C(c3cc(OC)ccc3OC)C2C1` (configuration not stated) reads 10 nM (active). For `C=C(C)Cn1c(SCC(=O)NCc2ccco2)nc2sc3c(c2c1=O)CCC3`, the max fluorescein-equivalent concentration entry is “inactive”. With `CCNc1ncc2nc(CCc3ccccc3)c(=O)n(-c3ccc(OC)cc3)c2n1`, the max fluorescein-equivalent concentration entry is “inactive”. As for `CC(=O)c1cc2c(cc1N)OCO2`, the max fluorescein-equivalent concentration entry is “inactive”. In the case of `COC(=O)N1CCC[C@@]2(CCN(C(=O)NC(C)C)C2)C1`, the max fluorescein-equivalent concentration entry was “inactive”. In the case of `COc1ccc(-c2ccc(-c3noc(-c4ccncc4)n3)c(OC)n2)cc1`, the max fluorescein-equivalent concentration entry was “inactive”. Take `Cc1ccc2nc(NCCCNC(=O)c3cnccn3)c(C#N)cc2c1`: the max fluorescein-equivalent concentration entry is “inactive”. Consider `O=C(O)c1c(Br)c(Br)c(Br)c(Br)c1C1c2ccc(O)cc2Oc2cc(O)ccc21`, for which the max fluorescein-equivalent concentration is 320 nM (active). Consider `CCc1ccc(CCC(=O)Nc2ccc(S(N)(=O)=O)cc2)o1`, for which the max fluorescein-equivalent concentration result was “inactive”. The result for `CCCn1c(SCC(=O)c2ccc3c(c2)OCCO3)nnc1C(C)C` reads “inactive”; that for `N=c1c2c3c(sc2ncn1N)CCCCC3`, “inactive”. With `CC(C)N(C(=O)COC(=O)c1ccccc1C(=O)N1CCN(c2ccc(F)cc2)CC1)C(C)C`, the max fluorescein-equivalent concentration entry is “inactive”. As to `CS(=O)(=O)N(C(=O)NC(=O)NC1CCS(=O)(=O)C1)C1CCCCC1` (configuration not stated), the max fluorescein-equivalent concentration entry is “inactive”. Take `CC(C)NC(=O)N1CC[C@@]2(CCCN(C(=O)c3cccc(F)c3)C2)C1`: the max fluorescein-equivalent concentration was 780 nM (active).

With `CCN(CC(=O)NCc1cccs1)c1nnnn1-c1ccccc1`, the max fluorescein-equivalent concentration result was “inactive”. The result for `C=CCn1c(COc2ccccc2C)nnc1SCC(=O)O` reads “inactive”; that for `COc1ccc2oc(=O)c(C(=O)O)cc2c1`, 19 nM (active).

Regarding `Cn1c(=O)c2[nH]c(NCC3CCCO3)nc2n(-c2ccccc2)c1=O` (configuration not stated), the max fluorescein-equivalent concentration result was “inactive”.

Regarding `CCON=C1C(C)(C)C(C)(C)C(C)(C)C1(C)C`, the max fluorescein-equivalent concentration entry was “inactive”. The result for `Cc1cc2c(=O)n(C)c(SCC(=O)c3cc4ccccc4o3)nc2s1` reads 13 nM (active); that for `COc1ccccc1N1CCN(Cc2nnnn2CCc2ccccc2)CC1`, “inactive”; that for `CCOCC(=O)Nc1cc(OC)c(Cl)cc1OC`, “inactive”.
